The nature of experiment [1]: ATG_E_Box_CIS: Attagene CIS-FACTORIAL HepG2 Assay for human Enhancer Box (E-box) (AID 2282936). To be noted: HepG2 E-box cis-reporter transcription, actives raise or lower the signal. In short, it runs like this:
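E-box-driven reporter transcripts measured in transiently transfected HepG2 after 24 h exposure: RNA reverse-transcribed, PCR-amplified, fluorescently labelled, digested and resolved by capillary electrophoresis. Gain or loss relative to DMSO.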

The nature of experiment [2]: ATG_M_61_CIS: Attagene CIS-FACTORIAL HepG2 Assay for M61 Transcription Factor (Internal Marker) (AID 2282937). To be noted: HepG2 Attagene CIS-FACTORIAL M61 internal marker reporter; actives raise or lower the signal. In short, it runs like this:
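Human liver HepG2, transient MRTU transfection (cis promoter elements), 24 h compound. Total RNA → oligo(dT) RT → PCR → FAM label → HpaI → CE. Internal background marker; bidirectional fitting, DMSO = baseline.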

The nature of experiment [3]: ATG_EGR_CIS: Attagene CIS-FACTORIAL HepG2 Assay for human Early Growth Response 1 (EGR1) (AID 2282938). To be noted: HepG2 Attagene CIS-FACTORIAL EGR reporter mRNA; actives raise or lower the signal. The method in brief:
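Transient transfection of human HepG2 with multiple cis-regulated reporter units, chemical exposure 24 h, total RNA isolated. Reverse transcription, PCR, fluorescent labelling and capillary electrophoresis quantify reporter transcripts; activity fitted bidirectionally against DMSO.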

Experiment [4] can be described thus: ATG_M_19_CIS: Attagene CIS-FACTORIAL HepG2 Assay for M19 Transcription Factor (Internal Marker) (AID 2282939). To be noted: HepG2 Attagene CIS-FACTORIAL M19 internal marker reporter; actives raise or lower the signal. The method in brief: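 HepG2 cells transiently transfected with cis-regulated multiplexed reporter units, dosed 24 h. Reporter mRNA quantified by RT-PCR and capillary electrophoresis; internal background marker fitted bidirectionally versus DMSO.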

The nature of experiment [5]: ATG_ERE_CIS: Attagene CIS-FACTORIAL HepG2 Assay for Estrogen Response Element (ERE) (AID 2282940). To be noted: HepG2 ERE cis-reporter, Attagene RNA transcript; actives raise or lower the signal. The method in brief:
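HepG2 cells transiently transfected with multiplexed cis-element reporter units, measuring endogenous transcription factor activity; ERE reporter mRNA quantified after 24 h exposure by RT-PCR, fluorescent labelling, HpaI digestion and capillary electrophoresis. Bidirectional change versus DMSO.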

Experiment [6] can be described thus: ATG_Ets_CIS: Attagene CIS-FACTORIAL HepG2 Assay for human Erythroblast Transformation Specific (ETS) (AID 2282941). To be noted: HepG2 ETS cis-reporter transcription, actives raise or lower the signal. The method in brief:
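Multiplexed reporter transcript profiling: HepG2, 24 h treatment, total RNA to cDNA, PCR, 6-FAM labelling, HpaI cut, capillary electrophoresis. Gain- or loss-of-signal fitted against DMSO.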

In experiment [7] the target is Hepatocyte nuclear factor 3-beta (Homo sapiens) (UniProt Q9Y261). Briefly: ATG_FoxA2_CIS: Attagene CIS-FACTORIAL HepG2 Assay for human Forkhead box A2 (FOXA2) (AID 2282942). To be noted: HepG2 cis-reporter transcription factor activity, 24 h; actives raise or lower the signal. In short, it runs like this: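 Transient MRTU transfection of HepG2 liver cells; 24 h treatment; total RNA → oligo(dT) RT → PCR → FAM primer extension → HpaI cut → CE. Bidirectional fit vs DMSO.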
Chain of Hepatocyte nuclear factor 3-beta (Homo sapiens) (Q9Y261 whole entry, looked up): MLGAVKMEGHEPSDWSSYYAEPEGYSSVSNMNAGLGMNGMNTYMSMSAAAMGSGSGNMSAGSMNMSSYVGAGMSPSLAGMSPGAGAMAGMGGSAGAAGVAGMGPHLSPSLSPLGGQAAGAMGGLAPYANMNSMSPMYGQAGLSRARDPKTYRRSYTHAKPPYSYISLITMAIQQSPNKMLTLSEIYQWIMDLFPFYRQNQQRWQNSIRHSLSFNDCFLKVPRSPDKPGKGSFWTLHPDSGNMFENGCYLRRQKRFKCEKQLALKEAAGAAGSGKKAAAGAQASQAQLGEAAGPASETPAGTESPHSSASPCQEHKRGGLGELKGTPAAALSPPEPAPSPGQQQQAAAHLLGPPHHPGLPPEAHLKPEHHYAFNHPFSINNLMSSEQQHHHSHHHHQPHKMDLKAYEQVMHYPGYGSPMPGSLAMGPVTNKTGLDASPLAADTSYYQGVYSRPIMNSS

A short description of experiment [8]: ATG_FoxO_CIS: Attagene CIS-FACTORIAL HepG2 Assay for human Forkhead box O (FoxO) (AID 2282943). To be noted: HepG2 Attagene cis-reporter, FoxO element, mRNA; actives raise or lower the signal. The method in brief:
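Human hepatoma HepG2 cells carry transiently introduced reporter transcription units controlled by cis promoter elements. Chemical treatment lasted 24 h, and mRNA signal was compared with DMSO.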

Experiment [9] is described as follows: ATG_GATA_CIS: Attagene CIS-FACTORIAL HepG2 Assay for human GATA Binding Protein (AID 2282944). To be noted: HepG2 GATA cis-element reporter, Attagene multiplex mRNA; actives raise or lower the signal. The method in brief: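 HepG2 cells transiently transfected with multiplexed cis-element reporter units measure endogenous GATA activity; after 24 h compound exposure, reporter mRNA quantified by RT-PCR and capillary electrophoresis. Changes fitted in both directions vs DMSO.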

Experiment [10] can be described thus: ATG_GLI_CIS: Attagene CIS-FACTORIAL HepG2 Assay for human Zinc Finger Protein GLI1 (AID 2282945). To be noted: HepG2, Attagene cis-factorial reporter mRNA, GLI element; actives raise or lower the signal. In short, it runs like this: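 Bidirectional curve fits relative to DMSO, using reporter mRNA levels from RT-PCR plus capillary electrophoresis. Cells were HepG2 transiently carrying cis-regulated reporter constructs, harvested 24 h after dosing.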

Experiment [11] concerns the target Bile acid receptor (Homo sapiens) (UniProt Q96RI1). Briefly: ATG_IR1_CIS: Attagene CIS-FACTORIAL HepG2 Assay for human Nuclear Receptor Subfamily 1 Group H Member 4 (NR1H4), IR1 submotif (AID 2282946). To be noted: IR1 reporter transcription, actives raise or lower the signal. The method in brief:
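HepG2 cells transiently transfected with multiplexed cis-element reporter units read endogenous transcription factor activity. After 24 h compound exposure, reporter mRNA was quantified by RT-PCR, fluorescent labelling, HpaI digestion and capillary electrophoresis; bidirectional fitting versus DMSO baseline.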

The nature of experiment [12]: ATG_ISRE_CIS: Attagene CIS-FACTORIAL HepG2 Assay for human Interferon Regulatory Factor 1 (IRF1) binding to an Interferon-Stimulated Response Element (ISRE) (AID 2282948). To be noted: HepG2 ISRE cis-reporter (Attagene), mRNA transcription readout; actives raise or lower the signal. In short, it runs like this: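 Signal reflects induction or loss of ISRE-linked reporter mRNA in transiently transfected HepG2 cells after a 24 h treatment, detected by fluorescent RT-PCR fragments on capillary electrophoresis and normalised to DMSO.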

Experiment [13] can be described thus: ATG_M_32_CIS: Attagene CIS-FACTORIAL HepG2 Assay for M32 Transcription Factor (Internal Marker) (AID 2282949).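 Note: background control marker of the multiplexed CIS panel rather than a real target.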 To be noted: HepG2 Attagene cis-factorial M32 reporter, mRNA; actives raise or lower the signal. In short, it runs like this: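 HepG2 human liver cells transiently transfected with cis-promoter-driven multiple reporter transcription units, dosed 24 h. Reporter mRNA quantified by RT-PCR, FAM-labelled primer extension, HpaI digest and capillary electrophoresis; bidirectional fit versus DMSO baseline.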

Experiment [14] in a line: ATG_M_06_CIS: Attagene CIS-FACTORIAL HepG2 Assay for M06 Transcription Factor (Internal Marker) (AID 2282950). To be noted: HepG2 Attagene CIS-FACTORIAL M06 internal marker reporter; actives raise or lower the signal. In short, it runs like this:
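Internal background marker within multiplexed cis-reporter HepG2 system. Cells transiently transfected, dosed 24 h; reporter mRNA measured by RT-PCR, HpaI digestion and capillary electrophoresis. Bidirectional fit relative to DMSO.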

Experiment [15] concerns the target Hypoxia-inducible factor 1-alpha (Homo sapiens) (UniProt Q16665). In words: ATG_HIF1a_CIS: Attagene CIS-FACTORIAL HepG2 Assay for human Hypoxia Inducible Factor 1 (HIF1A) (AID 2282951). To be noted: HepG2 Attagene cis-factorial HIF1a reporter transcription; actives raise or lower the signal. In short, it runs like this:
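Transient MRTU transfection of human HepG2 liver cells, 24 h compound treatment, then total RNA isolation, oligo(dT) reverse transcription, PCR amplification, fluorescent labelling and capillary electrophoresis of reporter fragments. Gain or loss relative to DMSO.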

Experiment [16] addresses Hepatocyte nuclear factor 6 (Homo sapiens) (UniProt Q9UBC0). Briefly: ATG_HNF6_CIS: Attagene CIS-FACTORIAL HepG2 Assay for human Hepatocyte Nuclear Factor 6 (HNF6) (AID 2282952). To be noted: HepG2 Attagene cis-factorial HNF6 reporter transcription; actives raise or lower the signal. In short, it runs like this:
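Endogenous factor activity read in transiently transfected HepG2 via promoter-regulated reporter transcripts. RNA harvested 24 h post-dosing, reverse-transcribed, PCR-amplified, FAM-labelled, HpaI-digested and resolved by capillary electrophoresis; fitted in both directions against DMSO.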

Experiment [17] concerns the target Heat shock factor protein 1 (Homo sapiens) (UniProt Q00613). In words: ATG_HSE_CIS: Attagene CIS-FACTORIAL HepG2 Assay for human Heat Shock Transcription Factor 1 (HSE) (AID 2282953). To be noted: HepG2 HSE cis-reporter, Attagene RNA transcription; actives raise or lower the signal. The method in brief: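 HepG2 cells transfected with cis-promoter reporter units sensing endogenous transcription factor activity; reporter mRNA quantified 24 h post-dose by RT-PCR and capillary electrophoresis of 6-FAM-labelled products. Bidirectional fitting against DMSO.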

Experiment [18] in a line: ATG_MRE_CIS: Attagene CIS-FACTORIAL HepG2 Assay for human Metal Responsive Element (MRE) (AID 2282954). To be noted: HepG2 MRE cis-reporter transcription, Attagene multiplex; actives raise or lower the signal. In short, it runs like this:
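Endogenous MRE-dependent transcription read as reporter mRNA in transiently transfected human HepG2 cells at 24 h. RNA reverse-transcribed, PCR-amplified, labelled and resolved by capillary electrophoresis; gain or loss relative to DMSO.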

The nature of experiment [19]: ATG_PBREM_CIS: Attagene CIS-FACTORIAL HepG2 Assay for human Phenobarbital-responsive Enhancer Module (PBREM) (AID 2282955). To be noted: HepG2 PBREM cis-reporter, Attagene multiplexed transcription; actives raise or lower the signal. The method in brief:
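Endogenous transcription factors in human liver HepG2 cells drive a PBREM cis-element reporter, whose transcript level after 24 h treatment is quantified by RT-PCR with capillary electrophoresis; activity fitted in both directions against DMSO.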

Experiment [20] is described as follows: ATG_GRE_CIS: Attagene CIS-FACTORIAL HepG2 Assay for human Glucocorticoid Response Elements (GRE) (AID 2282947). To be noted: HepG2 GRE cis-reporter, Attagene multiplex mRNA; actives raise or lower the signal. In short, it runs like this: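 Reporter transcripts read by RT-PCR with capillary electrophoresis fluorescence after a 24 h chemical exposure of HepG2 cells transiently transfected with multiple cis-element reporter units. Gain or loss fitted against DMSO.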

The source of these data is PubChem BioAssay (EPA / NIEHS).

Activity calls are given as the source filed them. Rule for the calls: active = hit-call score of the fitted dose curve at least 0.9, where 1 is the maximum; inactive = score below 0.9.

Chain of Heat shock factor protein 1 (Homo sapiens) (Q00613 whole entry, looked up): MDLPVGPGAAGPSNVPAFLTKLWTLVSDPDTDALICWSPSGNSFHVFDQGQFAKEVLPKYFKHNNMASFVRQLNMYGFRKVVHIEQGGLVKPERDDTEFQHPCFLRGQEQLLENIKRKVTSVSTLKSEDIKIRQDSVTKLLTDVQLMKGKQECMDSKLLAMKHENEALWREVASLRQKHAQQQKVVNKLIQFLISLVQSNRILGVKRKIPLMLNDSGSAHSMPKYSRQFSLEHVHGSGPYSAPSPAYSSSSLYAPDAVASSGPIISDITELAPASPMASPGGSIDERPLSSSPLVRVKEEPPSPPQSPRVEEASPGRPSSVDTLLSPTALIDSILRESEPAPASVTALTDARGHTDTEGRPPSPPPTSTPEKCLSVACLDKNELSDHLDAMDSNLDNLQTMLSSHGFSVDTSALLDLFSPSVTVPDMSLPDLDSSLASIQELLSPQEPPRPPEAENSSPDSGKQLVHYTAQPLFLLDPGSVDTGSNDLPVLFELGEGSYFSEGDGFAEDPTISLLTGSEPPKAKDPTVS
Chain of Bile acid receptor (Homo sapiens) (Q96RI1 whole entry, looked up): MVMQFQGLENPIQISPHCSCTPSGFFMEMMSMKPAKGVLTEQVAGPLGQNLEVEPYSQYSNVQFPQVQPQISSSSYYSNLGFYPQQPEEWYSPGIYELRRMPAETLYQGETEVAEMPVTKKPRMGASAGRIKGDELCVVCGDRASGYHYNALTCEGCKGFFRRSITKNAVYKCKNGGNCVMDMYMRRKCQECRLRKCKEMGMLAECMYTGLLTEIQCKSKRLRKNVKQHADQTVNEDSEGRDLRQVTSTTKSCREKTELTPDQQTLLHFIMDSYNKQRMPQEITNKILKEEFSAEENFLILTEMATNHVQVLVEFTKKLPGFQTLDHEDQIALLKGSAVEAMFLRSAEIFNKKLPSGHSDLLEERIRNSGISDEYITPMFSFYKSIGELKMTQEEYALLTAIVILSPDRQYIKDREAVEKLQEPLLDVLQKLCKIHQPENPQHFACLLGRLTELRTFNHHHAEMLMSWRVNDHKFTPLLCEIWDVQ
Chain of Hypoxia-inducible factor 1-alpha (Homo sapiens) (Q16665 whole entry, looked up, the tested form may be a part): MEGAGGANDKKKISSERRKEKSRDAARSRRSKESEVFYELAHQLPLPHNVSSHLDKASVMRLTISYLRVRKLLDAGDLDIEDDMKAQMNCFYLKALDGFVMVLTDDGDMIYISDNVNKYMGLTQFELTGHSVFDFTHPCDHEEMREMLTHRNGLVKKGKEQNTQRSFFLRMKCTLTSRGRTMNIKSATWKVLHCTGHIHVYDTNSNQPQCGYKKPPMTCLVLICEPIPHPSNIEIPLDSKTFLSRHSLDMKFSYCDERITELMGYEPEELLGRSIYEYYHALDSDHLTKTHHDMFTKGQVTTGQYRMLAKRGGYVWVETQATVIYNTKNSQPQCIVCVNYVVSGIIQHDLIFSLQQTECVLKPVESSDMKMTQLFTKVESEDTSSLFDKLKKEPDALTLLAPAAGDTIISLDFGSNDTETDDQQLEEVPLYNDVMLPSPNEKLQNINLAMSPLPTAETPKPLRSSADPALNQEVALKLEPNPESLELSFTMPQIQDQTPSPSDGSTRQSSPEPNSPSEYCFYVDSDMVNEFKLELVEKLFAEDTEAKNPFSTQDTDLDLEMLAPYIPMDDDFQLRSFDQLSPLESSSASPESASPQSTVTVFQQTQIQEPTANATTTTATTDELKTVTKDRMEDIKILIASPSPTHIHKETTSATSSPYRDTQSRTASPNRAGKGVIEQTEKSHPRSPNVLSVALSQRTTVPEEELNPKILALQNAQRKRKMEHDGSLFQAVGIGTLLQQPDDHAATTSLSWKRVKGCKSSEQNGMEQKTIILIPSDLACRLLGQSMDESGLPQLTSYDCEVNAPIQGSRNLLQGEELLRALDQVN
Chain of Hepatocyte nuclear factor 6 (Homo sapiens) (Q9UBC0 whole entry, looked up): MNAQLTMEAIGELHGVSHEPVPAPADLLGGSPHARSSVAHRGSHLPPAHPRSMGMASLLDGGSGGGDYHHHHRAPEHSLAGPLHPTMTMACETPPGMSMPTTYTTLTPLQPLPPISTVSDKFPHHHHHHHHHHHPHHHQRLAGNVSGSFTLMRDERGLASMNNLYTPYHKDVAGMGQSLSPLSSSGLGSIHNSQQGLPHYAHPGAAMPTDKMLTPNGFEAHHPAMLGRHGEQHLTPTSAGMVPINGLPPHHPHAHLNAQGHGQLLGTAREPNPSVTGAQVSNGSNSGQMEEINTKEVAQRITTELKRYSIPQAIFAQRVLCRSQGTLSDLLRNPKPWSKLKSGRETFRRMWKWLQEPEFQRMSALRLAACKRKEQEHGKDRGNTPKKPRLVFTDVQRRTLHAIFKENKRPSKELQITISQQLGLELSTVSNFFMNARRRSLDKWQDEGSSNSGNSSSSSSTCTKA

One may read the AC50 as the midpoint of the concentration-response curve, whichever way the signal moves. `Cc1ccc2sc3cccc(C)c3c2c1`: the outcome in [1], in [2], in experiment [3], in [4], in [5] and in experiment [6] was inactive. Moreover, the compound was called inactive in experiment [7], in [8], in experiment [9], in experiment [10], in [11] and in experiment [12]. The compound was classed as inactive in experiment [13], in experiment [14], in experiment [16], in [17], in experiment [18] and in [19]. In addition, the AC50 in experiment [15] was 52.9 µM (active).

For `O=C1c2ccccc2C(=O)N1SC1CCCCC1`, the outcome in [1], in [2], in [7], in experiment [10], in [12] and in experiment [14] was inactive. For the same compound, the call in [15], in experiment [16] and in experiment [18] was inactive. The half-maximal activity concentration (AC50) in [3] is 65.6 µM (active); in experiment [4] it was 186 µM (active); in experiment [5], 66.4 µM (active); in [6] it was 159 µM (active); in experiment [8], 172 µM (active); in experiment [9] it was 144 µM (active). For the same compound, the AC50 in [11] was 142 µM (active); in experiment [20] it was 169 µM (active); in experiment [13], 189 µM (active); in [17], 37.9 µM (active).

Turning to `NCCCN1CCOCC1`, the outcome in experiment [1], in [2], in experiment [3], in experiment [4], in [5] and in experiment [6] was inactive. Besides, the result in [7], in [8], in experiment [9], in experiment [10], in experiment [11] and in [20] was inactive. Moreover, the compound was called inactive in experiment [12], in experiment [13], in experiment [14], in experiment [15], in experiment [16] and in experiment [17]. The compound was called inactive in experiment [18] and in experiment [19].
